Screening data deposited in PubChem by several laboratories.
This is a sample that favours compounds with a hit; in the whole collection about 4.2% have one here.
NALP1 yeast inh – blocks the NALP1 inflammasome reconstituted in yeast; S. cerevisiae NALP1/ASC/caspase-1 growth, X-gal OD620, 72 h; inhibition, % at 10 µM; hit rate 0.61% among 280,000; in the data active means inhibition mostly above about 24%, no sharp cut-off; inactive means mostly below about 32%
TIM10 inh – inhibits growth of TIM10 yeast strain; inhibition, % at 10 µM; hit rate 1.4% among 330,000; AID 463195; S. cerevisiae TIM10 strain growth, BacTiter-Glo luminescence, 24 h;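 active means inhibition of 40% or more at the single tested concentration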;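 further: wild-type TIM10 isogenic control strain grown at permissive 25 °C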
NLRP3 yeast inh – NALP3 inhibition in yeast; inhibition, % at 10 µM; Yeast reconstituted NLRP3/ASC/caspase-1, beta-gal luminescence, 24 h; AID 2825; hit rate 0.39% among 330,000;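 active means inhibition of 50% or more; inactive means inhibition below 50%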;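 further: plate controls were induced DMSO wells for no effect and uninduced yeast grown without galactose for full effect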
tim23-1 inh – inhibits growth of tim23-1 mutant yeast | S. cerevisiae tim23-1 growth, BacTiter-Glo luminescence, 24 h | inhibition, % at 20 µM | hit rate 1.3% among 330,000;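 active means growth inhibition of the mutant yeast at or above 50%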;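 further: temperature-sensitive mutant grown at 25 °C; plate controls were DMSO-treated mutant yeast for no effect and medium wells lacking yeast for full effect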
V-ATPase pH – yeast V-ATPase proton transport regulation by pHLuorin; S. cerevisiae, pHLuorin cytosolic pH fluorescence; response, % at 10 µM; hit rate 0.37% among 350,000; AID 504577; in the data active means response mostly above about 7.3%, no sharp cut-off; inactive means mostly below about 5.4%; further: actives read high
tim10-1 inh – inhibits growth of tim10-1 mutant yeast; S. cerevisiae tim10-1 ts strain growth, BacTiter-Glo, 24 h; inhibition, % at 20 µM; hit rate 2.2% among 330,000;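 active means inhibition of at least 40%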;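 further: mutant grown at 25 °C; 0% = DMSO wells with yeast and 100% = wells holding no yeast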
* marks the source's active call; other numbers are inactive results; nt = no result shown.

SMILES | NALP1 yeast inh | TIM10 inh | NLRP3 yeast inh | tim23-1 inh | V-ATPase pH | tim10-1 inh
O=C(Nc1ccccc1N1CCOCC1)c1ccco1 | -2 | 11 | -21 | -1 | 1 | -5
CCN1CCN(S(=O)(=O)c2ccc(Cl)c(C(=O)NC3CCC(C)CC3)c2)CC1 (stereo unspecified) | nt | 0 | 1 | -11 | 6 | 1
Cc1nc2cccc(C(=O)NC3CCCCC3)c2o1 | 32* | 9 | 10 | 4 | 1 | 8
CC1CCCCN1C(=O)COC(=O)Cc1c[nH]c2ccccc12 (stereo unspecified) | nt | 2 | 17 | 1 | 3 | 5
O=C(Nc1ccc(F)cc1)C1CC2CCC1C2 (stereo unspecified) | -4 | -3 | 21 | 17 | 2 | 19
O=C(NCCC1=CCCCC1)c1ccc2c(c1)N(Cc1ccccc1)C(=O)CS2 | 38* | 21 | 11 | 29 | 0 | 30
CC(C)c1ccc(NC(=O)C2CC3CCC2C3)cc1 (stereo unspecified) | 17 | 22 | 44 | 37 | 0 | -15
NC(=O)c1ccc(N=Cc2ccc([N+](=O)[O-])s2)cc1 | 30 | nt | nt | nt | 113* | nt
O=C1NCCOC(=O)[C@H](Cc2ccc(F)cc2)C/C=C\C[C@@H]1CC(=O)N(CCO)Cc1ccccc1 | nt | 4 | 6 | 0 | 0 | -8
COCCCNC(=O)CCc1c(C)nc2c(-c3ccc(F)cc3)c(C)nn2c1C | nt | 0 | -3 | 8 | 2 | -7
COc1ccccc1NC(=S)NC(=O)CCc1ccccc1 | 20 | 28 | 23 | 46 | 1 | 31
COCCNC(=O)CCc1c(C)nc2c(-c3ccc(F)cc3)c(C)nn2c1C | 36* | -1 | 10 | 15 | -2 | 6
CCC(C)(C)n1nnnc1C(c1cc2cc3c(cc2[nH]c1=O)OCO3)N1CCCCC1 (stereo unspecified) | 3 | 10 | 2 | 30 | 5 | 16
CCCCOc1ccc(CSC2=NCCN2)cc1[N+](=O)[O-] | 47* | 0 | 11 | 9 | 0 | 6
Cc1cc(C)c(C#N)c(SCC(=O)Nc2c(C)n(C)n(-c3ccccc3)c2=O)n1 | nt | -9 | 14 | 7 | 2 | -7
COc1ccccc1NC(=O)Oc1ccc(C(C)=O)cc1 | 1 | 6 | 10 | 13 | 0 | 16
O=C1Nc2ccccc2C1(O)Cc1ccncc1 (stereo unspecified) | 10 | 1 | 9 | 12 | 7 | -2
NNC(=S)NCc1ccc2c(c1)OCO2 | 105* | -57 | 10 | 11 | -2 | -19
CNC(=O)/C(=C\c1cccc(Oc2ccccc2)c1)NC(=O)c1ccccc1 | 20 | 4 | 1 | 9 | -3 | 1
CCOc1ccc(-c2cc(C(=O)NCCCN3CCN(CC)CC3)c3ccccc3n2)cc1 | 31* | -1 | 0 | 9 | 0 | 2
O=C(OCc1ccc(Br)cc1)c1cccc(S(=O)(=O)N2CCCC2)c1 | nt | 7 | 5 | 16 | 1 | 22
Cn1cc(Br)c(C(=O)Nc2sc3c(c2C#N)CCC3)n1 | 5 | 31 | 7 | 29 | 1 | 27
CCn1c(SCC(=O)NC(C)c2ccccc2)nc2ccccc21 (stereo unspecified) | 4 | -4 | 1 | 11 | 0 | 22
O=C1N=C(N2CCN(c3ccccc3)CC2)SC1Cc1ccccc1 (stereo unspecified) | 40* | -26 | 35 | 27 | -1 | 8
CC(=O)N1CCc2cc(S(=O)(=O)NC(Cc3ccccc3)C(=O)Nc3cc(C)ccn3)ccc21 (stereo unspecified) | 38* | -2 | 5 | 8 | 2 | 3
SMILES | NALP1 yeast inh | TIM10 inh | NLRP3 yeast inh | tim23-1 inh | V-ATPase pH | tim10-1 inh
O=C(c1ccccc1)c1ccc(OCCOCCN2CCN(Cc3ccccc3)CC2)cc1 | 38* | 14 | 17 | 8 | 4 | 22
CCc1noc(C)c1C(=O)Nc1nnc(C(CC)CC)s1 | nt | -3 | 18 | 18 | -2 | 0
CCOc1ccccc1NC(=S)NC1CC2CCC1C2 (stereo unspecified) | -5 | 16 | 13 | 33 | -5 | 37
OC(COc1ccc2ccccc2c1)CN1CCN(c2ccc(F)cc2)CC1 (stereo unspecified) | 44* | 18 | 43 | 15 | 2 | -3
Cc1ccccc1Nc1nc(N)nc(CSc2nnnn2-c2ccccc2)n1 | 3 | 31 | -10 | 27 | 13* | 21
CCCCn1nnc(NC(=O)c2ccc(-c3ccccc3[N+](=O)[O-])o2)n1 | 30* | 19 | 18 | 24 | -2 | 13
OCCOCCn1c(C(CO)Nc2nc(-c3ccc(Cl)cc3)cs2)nc2ccccc21 (stereo unspecified) | nt | 9 | 22 | 19 | 1 | 9
COc1ccc(S(=O)(=O)NCC2CCCN(Cc3cccc(C(C)=O)c3)C2)cc1 (stereo unspecified) | 6 | 0 | 2 | -4 | 3 | -12
COc1cc(CNCCCN2CCOCC2)cc(Br)c1OCC(=O)N1CCCCC1 | 30* | -4 | -8 | -8 | 0 | 4
O=C(CCN1C(=O)C2C3C=CC(C4CC34)C2C1=O)Oc1ccc(Br)cc1 (stereo unspecified) | -7 | 1 | 34 | 18 | 13* | 24
Cc1ccccc1CO/N=C/c1[nH]ncc1Br | -2 | 0 | 35 | 13 | 0 | 24
Cc1c(C(=O)O)cccc1-n1c(C)cc(/C=N/Nc2ccc([N+](=O)[O-])cn2)c1C | -8 | 3 | 26 | 6 | 16* | -10
CCOc1ccc(Oc2c(C)oc3cc(O)ccc3c2=O)cc1 | 25* | 13 | 8 | 28 | 0 | 15
CC(=O)C1=C(C)N(Cc2ccccc2)C(=O)N[C@H]1c1cccc(C(F)(F)F)c1 | 21 | -1 | 3 | 17 | 2 | 8
Cc1[nH]c2ccccc2c1NC(=O)CN1CCN(C(=O)c2ccco2)CC1 | 42* | 16 | 7 | 12 | 4 | 8
CCCCCCN1C[C@H](n2cc(C3CC3)nn2)[C@@H](O)C[C@@H]1c1ccc(OC)cc1 | nt | nt | nt | nt | 6 | nt
O=C(CN1CCCC1)N1CCCc2c1c(=O)oc1ccc(OCc3ccccc3)cc21 | 29* | 7 | 7 | 20 | 2 | 21
CCOc1ccc2nc(N/C(N)=N/C(=S)Nc3ccc(C)c(C)c3)nc(C)c2c1 | 20 | 26 | 21 | 30 | 1 | 15
CCOC(=O)c1sc(NC(=O)c2ccoc2C)c(C(N)=O)c1C | 11 | -32 | 15 | 7 | 1 | -16
COc1cc2ccccc2cc1C(=O)Nc1ccc(Cc2ccncc2)cc1 | 32 | 33 | 0 | 37 | -1 | 30
C=CCn1c(SCC(=O)Nc2cc(C)c(Cl)cc2OC)nnc1-c1ccco1 | 2 | 8 | 19 | 36 | 4 | 31
O=c1[nH]c(N/N=C/c2cc3c(cc2[N+](=O)[O-])OCO3)nc2ccccc12 | 1 | -4 | -5 | -2 | 3 | 6
CC(C)NC(C(=O)Nc1cc(Cl)cc(Cl)c1)c1ccccc1 (stereo unspecified) | 2 | 14 | -2 | 19 | 1 | 26
O=[N+]([O-])c1ccc(O)c(/C=N/n2cnnc2)c1 | 30 | 13 | 10 | 9 | 1 | -2
CC1CCCN(CCCOc2ccc(Cl)cc2Br)C1 (stereo unspecified) | 50* | -35 | 21 | -7 | -5 | -63
